TLR4 MyD88 comp: inhibitors of human TLR4-MyD88 binding; HeLa CL3-4 TLR4/MyD88 BLA complementation, FRET ratio; O00206+Q99836; AID 861; inhibition, % at 8.4 µM; hit rate 0.18% among 200,000; in the data active = inhibition above about 25%;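 note: 0% = vehicle and 100% = reference inhibitor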
PRMT1 inh: PRMT1 (human) inhibition, primary screen; AID 652257; hit rate 1.3% among 370,000; recombinant PRMT1, activity-based probe fluorescence polarization; inhibition, % at 2.79 µM;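 active = inhibition above about 21% made by adding two undisclosed values, limit read from the data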
rCAG binder: binds r(CAG) RNA repeats | hit rate 1.3% among 370,000 | AID 651821 | r(CAG) RNA repeat, TO-PRO-1 dye displacement fluorescence | inhibition, % at 3 µM;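 active = inhibition above the plate cutoff, the mean of all test compounds on that plate plus 3 SD, cut at about 35% in these data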;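 note: 0% = DMSO alone and 100% = 100 µM mitoxantrone as full dye displacement; higher means more dye released from RNA so lower well fluorescence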
TLR9-MyD88 block: blocks human TLR9 binding to MyD88; Q9NR96+Q99836; CHO BLA complementation TLR9-MyD88, CCF4 FRET ratio; inhibition, % at 4.98 µM; hit rate 0.21% among 340,000; AID 504734;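 active = inhibition above the mean over all tested compounds plus 3 SD, cut at about 21% in these data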;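 note: 0% = DMSO only wells and 100% = clavulanate BLA inhibitor control wells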
ABHD5 PLIN5 PPI: blocks binding of human ABHD5 to perilipin-5. Q00G26+Q8WTS1. Split G. princeps luciferase complementation, luminescence, 4 h. inhibition, % at 4 µM. hit rate 0.78% among 360,000;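 active = inhibition above the mean inhibition across every tested compound plus 3 SD, cut at about 22% in these data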;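 note: 0% = DMSO only wells and the 100% control is not disclosed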
NOD2 RIPK2 PPI: blocks binding of human NOD2 to RIPK2 | inhibition, % at 4.98 µM | hit rate 0.38% among 360,000 | O43353 | CHO BLA complementation NOD2-RIPK2, CCF4 ratio; in the data active = inhibition above about 21%;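 note: 0% = vehicle only and 100% = reference blocker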
PRMT1 confirm: PRMT1 (human) inhibition, FP confirmation; hit rate 42% among 3,300; inhibition, % at 2.79 µM; shares compounds with PRMT1 inh; recombinant His-PRMT1, activity-based probe fluorescence polarization;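 active = mean inhibition across replicates above the hit cutoff derived for the earlier primary screen, cut at about 22% in these data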
Starred values were filed as active, the others as inactive; . = no result given. Shown are actives, neighbours in structure and some others; about 3.3% of the full set was active somewhere.

SMILES | TLR4 MyD88 comp | PRMT1 inh | rCAG binder | TLR9-MyD88 block | ABHD5 PLIN5 PPI | NOD2 RIPK2 PPI | PRMT1 confirm
CCOC(=O)c1c(NC(=S)Nc2ccccc2)sc2c1CCN(CC)C2 | -11 | 28* | -46 | 6 | -3 | 6 | 11
Cc1oc(=O)c(NC(=O)c2ccccc2)cc1C(N)=O | -18 | 2 | 3 | . | 3 | -6 | .
CCNC(=S)NNC(=O)c1cc(-c2cccc(OC)c2)nc2ccccc12 | -4 | -3 | 11 | 5 | -5 | -10 | .
Nc1c(C(=O)Nc2ccccc2)sc2nc(-c3cccnc3)ccc12 | . | 40* | 5 | . | . | . | 2
Oc1ccccc1C(=S)N1CCCCC1 | -3 | 36* | 1 | 2 | -6 | -10 | 20
Cc1sc(NC(=O)CSC2=NCCS2)nc1-c1ccccc1 | -3 | 4 | 0 | 4 | -10 | 8 | .
COc1ccccc1C1C2=C(N=C3SCC(=O)N31)c1ccccc1CC2 (stereo not given) | -15 | 37* | 7 | -13 | -16 | -8 | 1
CCC(C)(C)n1nnnc1C(c1ccc(O)c(OC)c1)N1CCN(c2nc3ccccc3s2)CC1 (stereo not given) | 10 | 36* | 0 | 0 | 17 | 1 | 36*
CNC(=S)NNC(=O)c1noc(C)c1C(=O)N1CCN(C(c2ccccc2)c2ccccc2)CC1 | 7 | -2 | 34 | -3 | -5 | -26 | .
CC(=O)Nc1sc2c(c1-c1nc3ccccc3s1)CCN(C(C)C)CC2 | . | 37* | . | . | . | . | 11
Cc1cc(C)c2c(c1)/C(=c1/sc3n(c1=O)CN(c1ccccc1)CN=3)C(=O)N2 | . | -4 | 7 | 4 | 6 | -6 | .
Oc1ccc(N2CCN(CC(O)c3ccccc3)CC2)cc1 (stereo not given) | . | 28* | 4 | 4 | 7 | 9 | 6
O=C(O)CNC(=O)CC1S/C(=N/N=C2\CSC(=O)N2)NC1=O (stereo not given) | -6 | 38* | 0 | 2 | -21 | -21 | 22*
Cc1nc(Cl)c2c(n1)NC1=C(O2)C(=O)CCC1 | -8 | 36* | -45 | 20 | -1 | 18 | 48*
Cc1cc(C)cc(N2C(=O)CC(Sc3nnnn3-c3ccccc3)C2=O)c1 (stereo not given) | 13 | 56* | 4 | -1 | 19 | 2 | 55*
CCCCn1c(N)c(N(CCOC)C(=O)COC(=O)CCOc2ccccc2C)c(=O)[nH]c1=O | . | 0 | -4 | 6 | -8 | 1 | .
COc1ccc(-n2ccnc(SCC(=O)NCc3ccc(C)cc3)c2=O)cc1Cl | . | 36* | -4 | -4 | -11 | 3 | 21
O=C(CCNc1ccc(Cc2ccncc2)cc1)c1cccc([N+](=O)[O-])c1 | 0 | 32* | 0 | -4 | 14 | 0 | 31*
O=C(c1ccc(O)cc1)c1ccc(O)cc1O | . | 2 | 1 | -1 | -5 | -1 | .
Cc1ccc(-c2ccc(/C=C/C(=O)c3ccccc3)o2)cc1 | 9 | 32* | 21 | 18 | 13 | 5 | 39*
C=CCSC1=C(C#N)C(c2ccc(OCC)cc2)CC(=O)N1 (stereo not given) | -10 | 29* | 4 | 8 | -27 | 4 | 11
O=C1C=CC(=O)N1 | . | 78* | 3 | 7 | 18 | 5 | 87*
COC(=O)[C@]12C[C@H](CC(=O)N3CCOCC3)C(=O)N(Cc3ccco3)C1=C[C@H](C1CCCC1)O[C@@H]2C | . | -5 | -1 | . | . | . | .
CN1CCN(CC(O)Cn2c3ccccc3c3ccccc32)CC1 (stereo not given) | . | 2 | -2 | 11 | 0 | -3 | .
COc1cc(/C=N/NC(=O)c2cccc(NC(=O)c3ccccc3C)c2)ccc1O | . | -2 | 5 | 1 | 6 | 4 | .
CCOC(=O)Nc1sc2c(c1C(=O)OCC)CCC2 | 6 | 1 | 5 | -7 | 2 | 4 | .
O=C(COC(=O)Cc1n[nH]c(=O)c2ccccc12)Nc1ccc(Cl)cc1F | 6 | 2 | 4 | -7 | -1 | 6 | .
CCNc1nc(SCC(N)=O)nc2sc3c(c12)CCN(C)C3 | . | 61* | 3 | 2 | -8 | -7 | 16
O=c1oc2cc(O)ccc2s1 | . | 86* | 0 | 17 | -16 | 0 | 33*
